Results taken from ChEMBL document CHEMBL1201862, “PubChem BioAssay data set” (2004).
In all, about 400,000 compounds went through this assay and about 2,100 (0.53%) were called active. Roughly 14% stayed inconclusive and do not appear here. The rule behind the calls is not given here. The list comes from a sample in which actives are over-represented; it also holds similar structures and randomly drawn compounds.

Molecular target: Ataxin-2 (Homo sapiens) (UniProt Q99700)
Test: qHTS for Inhibitors of ATXN expression.
Format: functional

Ataxin-2 (Homo sapiens), sequence (Q99700 whole entry): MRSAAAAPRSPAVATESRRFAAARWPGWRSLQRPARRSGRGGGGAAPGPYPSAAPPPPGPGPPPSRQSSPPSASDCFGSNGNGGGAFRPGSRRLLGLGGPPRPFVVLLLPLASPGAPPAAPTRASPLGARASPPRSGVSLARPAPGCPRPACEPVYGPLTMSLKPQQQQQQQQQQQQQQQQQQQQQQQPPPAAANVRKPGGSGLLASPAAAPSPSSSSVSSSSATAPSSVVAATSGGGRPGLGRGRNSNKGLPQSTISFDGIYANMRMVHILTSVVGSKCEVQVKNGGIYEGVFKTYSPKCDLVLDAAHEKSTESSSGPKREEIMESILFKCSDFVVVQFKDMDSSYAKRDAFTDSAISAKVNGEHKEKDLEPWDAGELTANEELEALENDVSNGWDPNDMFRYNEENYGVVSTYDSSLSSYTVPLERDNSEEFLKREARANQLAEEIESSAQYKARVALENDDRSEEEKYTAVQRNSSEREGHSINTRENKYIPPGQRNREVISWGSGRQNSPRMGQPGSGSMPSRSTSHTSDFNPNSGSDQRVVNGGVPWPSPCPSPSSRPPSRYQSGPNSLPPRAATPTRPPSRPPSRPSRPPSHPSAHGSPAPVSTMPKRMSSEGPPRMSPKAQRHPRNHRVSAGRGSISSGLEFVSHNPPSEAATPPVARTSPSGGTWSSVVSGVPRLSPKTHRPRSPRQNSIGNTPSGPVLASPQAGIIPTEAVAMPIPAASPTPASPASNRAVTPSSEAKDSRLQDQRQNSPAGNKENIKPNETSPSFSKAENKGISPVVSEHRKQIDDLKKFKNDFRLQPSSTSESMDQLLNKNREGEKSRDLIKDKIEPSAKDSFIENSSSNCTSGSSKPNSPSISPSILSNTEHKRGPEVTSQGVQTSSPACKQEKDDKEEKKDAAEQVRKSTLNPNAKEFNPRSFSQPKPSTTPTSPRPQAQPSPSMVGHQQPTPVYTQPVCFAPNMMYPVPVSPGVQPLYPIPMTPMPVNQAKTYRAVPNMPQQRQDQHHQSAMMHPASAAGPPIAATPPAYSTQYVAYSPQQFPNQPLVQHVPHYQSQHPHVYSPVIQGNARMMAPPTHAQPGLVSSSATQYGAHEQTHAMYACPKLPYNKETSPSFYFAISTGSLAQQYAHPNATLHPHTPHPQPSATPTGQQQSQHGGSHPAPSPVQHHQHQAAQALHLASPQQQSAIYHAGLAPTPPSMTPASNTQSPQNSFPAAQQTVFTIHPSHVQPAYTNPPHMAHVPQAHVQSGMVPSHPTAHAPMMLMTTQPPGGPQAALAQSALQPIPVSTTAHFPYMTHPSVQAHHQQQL

| SMILES | Potency |
| --- | --- |
| O=C(COC(=O)CCSc1ccccc1Cl)NCc1ccco1 | inactive |
| Cc1c(C(=O)/C=C/N(C)C)nnn1-c1ccc(Cl)cc1C#N | inactive |
| O=C(/C=C/c1cn(CC(O)CN2CCCCCC2)c2ccccc12)c1cccs1 (stereo unspecified) | inactive |
| CCCCNC(=O)c1ccc(/C=C2\Oc3ccccc3N(C)C2=O)cc1 | inactive |
| CCc1nc2ccc(C(=O)Nc3ccc(OC)c(OC)c3)cn2c1N(C)CCC(C)C | 31.6 µM (active) |
| Cc1cccn2c(=O)c3cc(S(=O)(=O)c4ccc(F)cc4)c(=N)n(Cc4ccco4)c3nc12 | inactive |
| COc1ccc(CCNc2ncnc3c2oc2ccccc23)cc1OC | 31.6 µM (active) |
| COc1ccc(CNCCC2(C(C)C)CCOC(C)(C)C2)cc1 (stereo unspecified) | inactive |
| CCc1nnc(NS(=O)(=O)c2ccc(N/C=C/C(=O)c3ccc(C)cc3)cc2)s1 | inactive |
| NC(c1ccccc1)c1csc(Nc2ccc(C(F)(F)F)cn2)n1 (stereo unspecified) | 35.5 µM (active) |
| Cc1ccc(F)c([C@H]2[C@H]3C=CC[C@@H](C)[C@@H]3C(=O)N2Cc2ccccc2)c1 | 39.8 µM (active) |
| CCOC(=O)Cn1nc(C)c(NC(=O)COc2ccc([N+](=O)[O-])c(C)c2)c1C | inactive |
| COc1cccc(CNC(=O)c2ccc(C)c(NC3=NC4CS(=O)(=O)CC4S3)c2)c1 (stereo unspecified) | inactive |
| CCCCCCN1C[C@H](n2cc(COC(=O)c3ccccc3)nn2)[C@@H](O)C[C@@H]1c1ccc(Cl)cc1 | 31.6 µM (active) |
| CCN(CC)c1ccc2cc(C(N)=O)c(=O)oc2c1 | inactive |
| CCC1S/C(=N/N=C/c2ccco2)N(Cc2ccccc2)C1=O (stereo unspecified) | inactive |
| Cc1ccc(C(=O)NCCC(C)C)cc1NC(=O)c1nsc2ccccc12 | 25.1 µM (active) |
| O=C(CCCC(=O)NNC(=O)Nc1ccccc1)NNC(=O)Nc1ccccc1 | inactive |
| CCOCCCNC(=O)c1c(N)n(-c2ccc3c(c2)OCO3)c2nc3ccccc3nc12 | inactive |
| CCOC(=O)CSC1=NC(=O)/C(=C\c2ccc(OC(C)=O)cc2)S1 | 28.2 µM (active) |
| O=C(Nc1ccn(CCCN2CCN(Cc3cccc4ccccc34)CC2)c(=O)n1)OCc1ccccc1 | 14.1 µM (active) |
| CCOc1ccc(Cl)cc1/C=N/NC(N)=O | inactive |
| O=S(=O)(c1ccc(F)cc1)N(CC(O)Cn1c2ccccc2c2ccccc21)c1ccccc1 (stereo unspecified) | 22.4 µM (active) |
| O=c1[nH]cc(/N=C/c2cc(Cl)cc(Cl)c2O)c(=O)[nH]1 | inactive |

| SMILES | Potency |
| --- | --- |
| CCCCCCCN(C(=O)CCl)c1cccc(C)c1 | 14.1 µM (active) |
| Cc1cccc(NS(=O)(=O)c2ccc(C)c(C(=O)NC3CCN(Cc4ccccc4)CC3)c2)c1 | inactive |
| Cc1ccc(NC(=O)COC(=O)[C@H](C)N2C(=O)C3CC=CCC3C2=O)cc1S(=O)(=O)N(C)C (stereo partly specified) | inactive |
| CC1CN(CCOCCSc2ccc(Cl)cc2)CC(C)O1 (stereo unspecified) | inactive |
| c1cn2c(NC3CCCC3)c(-c3ccc(N4CCOCC4)cc3)nc2cn1 | inactive |
| CN(C)CCNC(=O)c1cccc(-c2cnc3c(NC=O)cc(-c4cccc(F)c4)cn23)c1 | 31.6 µM (active) |
| O=C1c2oc3ccc(Cl)cc3c(=O)c2C(c2ccccn2)N1CCCN1CCOCC1 (stereo unspecified) | inactive |
| Cn1nc([N+](=O)[O-])nc1Sc1cccc2cccnc12 | 7.94 µM (active) |
| CC(=O)Nc1c(-c2ccccc2)nc2ccc(Cl)cn12 | inactive |
| Cc1cc(C)cc(NC2=C(c3ccccc3)C(=O)c3ccccc32)c1 | 20 µM (active) |
| COc1ccc(-c2cc(=O)oc3cc(OC(=O)C4CCCCC4)c(Cl)cc23)cc1 | inactive |
| COc1cc(/C=C\C(=O)Nc2cc(=O)n(C)c(=O)n2C)cc(OC)c1OC | inactive |
| COc1ccc(C(=O)N2CCNC(=O)C2CC(=O)Nc2ccc(C)cc2)cc1 (stereo unspecified) | inactive |
| COc1cc(-c2oc3ccc(C)cc3c(=O)c2O)cc(OC)c1OC | inactive |
| O=C(COC(=O)c1ccc(C(F)(F)F)cc1)NC(=O)NC1CCCC1 | inactive |
| COc1cccc(Nc2nc(N)c([N+](=O)[O-])c(NCc3ccccc3)n2)c1 | 31.6 µM (active) |
| CC(C)(C)CC(C)(C)NC1=Nc2cc(Cl)c(Cl)cc2NC12C[C@H]1CCC(=O)N3CC[C@@H](C2)[C@@H]13 (stereo partly specified) | 31.6 µM (active) |
| O=C(N/N=C/c1c(O)ccc2ccccc12)c1ccc(Br)o1 | inactive |
| Cc1c(Cc2ccccc2)c(=O)oc2cc(O)cc(O)c12 | inactive |
| COc1ccc(CCNC(=O)CCCn2c(=O)c3ccccc3n(CC(=O)Nc3ccc(C)cc3Cl)c2=O)cc1OC | 20 µM (active) |
| Cc1cc2nc3c(=O)n(Cc4ccccc4)c(=O)[nH]c3nc2cc1N | inactive |
| COc1cc(CNC(C)c2ccccc2)cc(Br)c1OCc1ccc(F)cc1 (stereo unspecified) | 39.8 µM (active) |
| COc1ccc(/C=N/NC(=O)CCn2nnc3ccccc32)cc1 | inactive |
| Cc1ccn2c(NCc3ccccc3)c(-c3cccs3)nc2c1 | inactive |

| SMILES | Potency |
| --- | --- |
| CCCCn1c(-c2cccc(C)c2)nc2cc3nc(O)c(C(C)C)nc3cc21 | 31.6 µM (active) |
| CC(=O)Nc1nc2n(n1)C(c1ccc(F)cc1)C=C(c1ccccc1)N2 (stereo unspecified) | inactive |
| CCCCn1c(NC(=O)c2ccccc2)c(C#N)c2nc3ccccc3nc21 | inactive |
| CC(C)N1CCC(N2CCN(Cc3cccc4nonc34)CC2CCO)CC1 (stereo unspecified) | inactive |
| COc1ccc(Nc2ccnc(Nc3ccc(OC)cc3)n2)cc1 | inactive |
| CN1CCN(c2ccccc2NC(=S)NC(=O)c2cc3ccccc3o2)CC1 | 39.8 µM (active) |
| CCc1ccc(N(C(=O)c2ccco2)C(C(=O)NC2CCCC2)c2ccncc2)cc1 (stereo unspecified) | inactive |
| Cc1cccc(C2=NN(c3ccccc3)[C@H](CO)[C@H]2c2ccccc2)c1 | inactive |
| CC1=C(C)C(C)=C(C#N)C(=C(C#N)C#N)N1 | inactive |
| CC(=O)Nc1ccc2cc3ccc(NC(C)=O)cc3nc2c1 | inactive |
| COc1cccc(CNC(=O)C2CCN(c3nnc(N4CCCC4=O)s3)CC2)c1 | inactive |
| Cc1c(Cl)cccc1NC(=O)CNC(=O)CCS(=O)(=O)c1ccc(F)cc1 | inactive |
| CCOc1cc(-c2noc(-c3ccncc3)n2)cc(Br)c1OC | 44.7 µM (active) |
| COc1ccc(C(=O)/C=C/c2ccc(O)cc2)c(O)c1C/C=C(\C)CCC=C(C)C | 39.8 µM (active) |
| O=C(COc1ccc(Cl)cc1)NNC(=O)CSc1nncs1 | inactive |
| Cc1nc2c(ncn2-c2ccccc2)c(=O)n1NC(=O)CN1CCCC1 | inactive |
| Cc1cc(F)ccc1S(=O)(=O)Nc1ccc2c(c1)CCCN2C(=O)c1cccs1 | 39.8 µM (active) |
| CN(C)c1cccc(C(=O)OCc2cc(=O)oc3cc(O)ccc23)c1 | inactive |
| O=C1/C(=C/Nc2nnc(CCCO)[nH]2)c2ccccc2C(=O)N1c1ccccc1Cl | inactive |
| O=[N+]([O-])c1cc2c(cc1/C=N/n1cnnc1)OCO2 | inactive |
| Cc1ccc(N2C(=O)/C(=C/NC3CCS(=O)(=O)C3)c3ccccc3C2=O)c(C)c1 (stereo unspecified) | inactive |
| CC(=O)Nc1ccc(S(=O)(=O)Nc2cccc3cccnc23)cc1 | inactive |
| COc1cccc(CNCCc2c[nH]c3ccccc23)c1OCc1ccccc1F | 28.2 µM (active) |
| CN(C)S(=O)(=O)c1ccc2[nH]cc(/C=C/c3nc4ccccc4c(=O)n3-c3ccccc3)c2c1 | inactive |

| SMILES | Potency |
| --- | --- |
| COc1ccc(N2C(=O)CC(Nc3ccc(C(=O)O)cc3)C2=O)cc1OC (stereo unspecified) | inactive |
| Oc1ccccc1/C=N/n1c(S)nnc1COc1ccccc1 | inactive |
| Cc1cc(C)nc(SC2CC(=O)N(c3ccc(C)c(C)c3)C2=O)n1 (stereo unspecified) | inactive |
| COc1ccc(-c2nc(NC(=O)c3ccc(OCC(=O)N4CCOCC4)c(OC)c3)sc2C)cc1 | 15.8 µM (active) |
| CC(C)(C)c1ccc(C(=O)NCCn2c(N)c(C#N)c3nc4ccccc4nc32)cc1 | inactive |
| CCN1C(=O)CC(c2ccccc2)N(C2CCCC2)c2nc(Nc3ccc(C(=O)NC4CCN(C)CC4)cc3OC)ncc21 (stereo unspecified) | 25.1 µM (active) |
| Cc1c(CC(=O)NCCC(C)C)c(=O)oc2cc3c(cc12)CCC(C)(C)O3 | 39.8 µM (active) |
| C=CCn1cc(/C=C/c2cc[n+](C)cc2)c2ccccc21 | inactive |
| O=C(CCNC(=O)Cn1cnc2ccccc2c1=O)NCC1CCCO1 (stereo unspecified) | inactive |
| CNS(=O)(=O)c1ccc2c3c(cccc13)C(=O)N2C | inactive |
| Cc1noc(C)c1S(=O)(=O)Nc1ccc(C(C)C)cc1 | inactive |
| COc1ccc([C@H]2C[C@@H](O)[C@H](n3cc(COC(=O)c4ccccc4)nn3)CN2CC2CCCCC2)cc1 | 28.2 µM (active) |
| CCc1cc(=O)oc2c(CN3CCN(C)CC3)c(O)c(Cl)cc12 | inactive |
| C#CCOc1c(Cl)cc(C2C3=C(CCCC3=O)N(CC(=O)O)C3=C2C(=O)CCC3)cc1OC | inactive |
| Oc1nc(/C=C/c2cccc3ccccc23)nc2ccccc12 | inactive |
| O=S(=O)(Nc1nc2ccccc2nc1Cl)c1ccc(Cl)cc1 | inactive |
| C=C(C)COc1ccc(-c2n[nH]cc2-c2ccc(OC)c(OC)c2)c(O)c1 | 44.7 µM (active) |
| COc1cccc(-c2ccc3c(N)c(C(=O)Nc4cc(F)ccc4F)sc3n2)c1 | inactive |
| O=c1c2ccccc2[nH]c2ccc(O)cc12 | inactive |
| CC(=O)Nc1ccc(NC2=C(Cl)C(=O)c3ccccc3C2=O)cc1 | 28.2 µM (active) |
| Nc1c(C(=O)c2ccccc2)sc(Nc2ccc(Cl)c(Cl)c2)c1C(=O)Nc1ccccc1 | 28.2 µM (active) |
| CC(C)OC(=O)c1sc2nc(-c3ccccc3)ccc2c1N | inactive |
| Cc1ccc(S(=O)(=O)N2CCCC(CCC(=O)NCc3ccccc3F)C2)s1 (stereo unspecified) | inactive |
| N#Cc1c(NC(=O)/C=C/C(=O)O)sc2c1CCN(Cc1ccccc1)C2 | inactive |
